FLuc inh – inhibitors of firefly luciferase | P08659 | purified firefly luciferase, luminescence, 8 min | Potency, µM (highest dose often 57.1 µM), without a hit: at the top dose activity change, negative = inhibition, most hits filed as inhibitors | 2.2% of 72,000 active; active means well fitted inhibition curve with a large enough effect; inconclusive means small, poorly fitted or top-dose-only effect; further: on the % scale 0 is the no-effect control and ±100 the full control effect; nearly all actives have a fitted effect of over 40% in size
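Compounds were tested as concentration series (qHTS) against purified P. pyralis luciferase with luciferin and 10 uM ATP in 50 mM imidazole pH 7.2, 50 mM KCl, 7 mM MgCl2, 0.01% Tween 20, 0.05% BSA. Luminescence was read after 8 min at ambient temperature.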
PK Bst – alters activity of Bacillus stearothermophilus pyruvate kinase | 1.2% of 51,000 active | Potency, µM | purified pyruvate kinase, luminescence ATP production; ribose 5-phosphate activator present at AC10; in the data active means potency below about 11 µM; inconclusive means mostly about 12 µM to 25 µM;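 the screen sought inhibitors and activators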;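 further: scaled between full activation by ribose 5 phosphate and full inhibition by luteolin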
GBA activity – human lysosomal glucosylceramidase modulation | Potency, µM | 1.1% of 48,000 active | purified enzyme, resorufin glucoside fluorescence (screen aimed at inhibitors), 20 min | AID 360; in the data active means potency below about 15 µM; inconclusive means mostly about 16 µM to 33 µM;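 further: the screen sought inhibitors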
Target sequence (P04062 whole entry, looked up): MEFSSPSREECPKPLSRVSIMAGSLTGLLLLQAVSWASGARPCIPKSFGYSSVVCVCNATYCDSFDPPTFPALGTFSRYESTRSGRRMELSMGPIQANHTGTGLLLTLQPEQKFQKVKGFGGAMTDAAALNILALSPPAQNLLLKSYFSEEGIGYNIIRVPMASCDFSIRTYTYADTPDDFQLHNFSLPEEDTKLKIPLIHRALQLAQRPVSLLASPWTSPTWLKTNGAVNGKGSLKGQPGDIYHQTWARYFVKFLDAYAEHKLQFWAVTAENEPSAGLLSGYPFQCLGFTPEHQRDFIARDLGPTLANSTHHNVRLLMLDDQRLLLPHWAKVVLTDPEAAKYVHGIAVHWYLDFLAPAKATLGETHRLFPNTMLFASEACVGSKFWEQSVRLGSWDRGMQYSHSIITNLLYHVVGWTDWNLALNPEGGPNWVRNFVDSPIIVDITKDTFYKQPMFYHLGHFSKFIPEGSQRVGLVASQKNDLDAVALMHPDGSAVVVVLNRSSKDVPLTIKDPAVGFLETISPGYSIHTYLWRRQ
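Wild-type enzyme at 0.2 nM final in 50mM citric acid/KH2PO4, 10mM sodium taurocholate, 0.01% tween-20, pH 5.9, with resorufin beta-D-glucopyranoside at 30 uM final. Compounds titrated, 20 min at RT, red fluorescence read; AC50 from titration.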
The depositor's hits bear a star; i = inactive; ? = inconclusive; nt = no result given; [ ] = another dose, or the depositor's remark. Shown are actives, neighbours in structure and some others; about 3.4% of the full set was active somewhere. Potency means the concentration at half of the fitted maximal effect.

SMILES	FLuc inh	PK Bst	GBA activity
O=C(/C=C\c1ccc(O)c(O)c1)O[C@H]1C[C@@](O)(C(=O)O)C[C@H](O)[C@@H]1O	-1%[11.4 µM]	nt	nt
O=S(=O)(Nc1ccc2c(c1)OCCO2)c1cccc2cccnc12	0%	3.3*	>77
CSc1ccc(CNc2ccccn2)cc1	16µM*	nt	nt
CN1CCN(C(=O)c2ccccc2-c2nc(-c3ccc(Cl)cc3)no2)CC1	1%	?	?
CCc1ccccc1OCC(=O)Nc1ccc(S(N)(=O)=O)cc1	1%	>57	>77
CN(C)C(=O)c1ccc(-c2nccc(NCc3cccs3)n2)cc1	-1%[2.29 µM]	nt	nt
CCOC(=O)c1sc(NC(=O)c2cccs2)cc1C	2µM*	nt	>77
CCOC(=O)c1n[nH]c2ccccc12	2%[25.5 µM]	>26	nt
Cn1c(=O)[nH]c(=O)c2c1nc(N1CCCCC1)n2CC(O)CN1CCCCC1 (configuration not stated)	1%	>57	>77
NC(=O)NC(=O)[C@H]1CCCC[C@@H]1C(=O)O	-1%[11.4 µM]	nt	nt
Cc1cccc(NC(=O)c2ccccc2C(=O)O)c1	0%	nt	>77
COc1ccc2nc(NCc3ccccc3)[nH]c2c1	16µM*	nt	nt
CCOc1ccc(-c2cc(CCCC(=O)N3CCN(c4ccc(OC)cc4)CC3)no2)cc1	-18%	nt	nt
CN(C)c1ccc(/C=c2\sc3n(c2=O)CCCN=3)cc1	2.5µM*	2.7*	>77
Cc1cnc(NC(=O)c2ccco2)s1	-26%	nt	>77
Cc1ccc(C(=O)O[C@@H](C(=O)O)[C@@H](OC(=O)c2ccc(C)cc2)C(=O)O)cc1 (tested in a mixture with another compound)	-4%	nt	nt
Cc1cccc(-n2ncc3c(NCCCn4ccnc4)ncnc32)c1	-30%	nt	nt
COCCn1c(C)cc(C(=O)COC(=O)c2n[nH]c3ccccc23)c1C	1.3µM*	1.4*	>77
Cc1ccc(CSc2nnc(-c3cccs3)n2C)cc1	-2%	>57	>77
COC(=O)c1ccc(CSc2nccn2C)cc1	-5%	>57	>77
CCC(=O)Nc1cc2nn(-c3ccccc3)nc2cc1Cl	?	nt	>77
CCN1CCN(CCCNc2ncnc3nc[nH]c23)CC1	-1%	nt	nt
CCOC(=O)N(C)c1ccc(C(O)(C(F)(F)F)C(F)(F)F)cc1	0%	>57	?
COc1ccc(-c2cc(C(=O)N3CCOCC3)c3cc(C)ccc3n2)cc1	?	nt	>77
O=C(Nc1nc2c(s1)CCCC2)Oc1ccccc1	-19%	>57	>77
SMILES	FLuc inh	PK Bst	GBA activity
Cc1c(C(=O)N2CCc3ccccc3C2)sc2nc(-c3ccccc3)cn12	-1%	>57	>77
O=CNc1ncn[nH]1	4%[11.4 µM]	nt	nt
N#Cc1cccc(-c2nccc(-n3ccnc3)n2)c1	4%[2.29 µM]	nt	nt
O=C(NC1=NCCS1)C1COc2ccccc2O1 (configuration not stated)	2µM*	4.3*	>77
O=C(Nc1ccc(NC(=O)c2ccco2)cc1)c1cnccn1	-22%	nt	nt
CC(=O)O[C@@H]1[C@H]([N+]2(C)CCCCC2)C[C@@H]2[C@@H]3CC[C@@H]4C[C@@H](OC(C)=O)[C@H]([N+]5(C)CCCCC5)C[C@@]4(C)[C@H]3CC[C@]21C	1%	nt	nt
Cc1ccc(OCC(=O)Nc2cccc(C)n2)c(C)c1	16µM*	nt	>77
Br/C(=N\Nc1nn[nH]n1)c1ccncc1	-4%[11.4 µM]	nt	nt
CN1[C@@H]2CC(OC(=O)[C@@H](CO)c3ccccc3)C[C@H]1[C@H]1O[C@H]12 (some centres not stated)	2%	nt	nt
COc1ccc(CC(=O)Nc2cccc(-c3nnc(-c4cccc(C)c4)o3)c2)cc1OC	?	nt	11*
COc1nc(Cl)nc(Cl)c1Cl (tested in a mixture with another compound)	-2%[11.4 µM]	nt	nt
CCCc1ccc(-c2ccc(C(=O)O)cc2)nc1	16µM*	nt	nt
CC1CC1C(=O)OCC(=O)NCc1ccccc1Cl (configuration not stated)	-1%	>57	>77
CN(C)c1ncc2nc(CCc3ccccc3)c(=O)n(Cc3cccs3)c2n1	1%[11.4 µM]	nt	nt
Cc1cc(NC(=O)Nc2ccc(N(C)C)cc2)c2cc(F)cc(F)c2n1	-4%	nt	nt
CCCC(=O)Nc1ccc(C(=O)Nc2nnc(COC)s2)cc1	1%	>57	0.77*
COc1cccc(Cn2c(=O)cnc3cnc(N(C)C)nc32)c1	1%[11.4 µM]	nt	nt
CC(=O)n1c2ccccc2c2c(C#N)c(N3CCCCC3)sc21	-1%	>57	>77
CCNc1ncc2nc(-c3cccs3)c(=O)n(Cc3cccs3)c2n1	2%[11.4 µM]	nt	nt
c1ccc2c(c1)nc(-c1ccncc1)n1nnnc21	-9%	8.9*	>77
O=C(Nc1cccnc1)Nc1ccc(F)c(Cl)c1	20µM*	nt	?
O=C1CC(c2ccc3c(c2)OCO3)Sc2nc3ccccc3n21 (configuration not stated)	4µM*	4.5*	>77
Cc1cc(C(=O)Nc2sc3c(c2C#N)CCC3)no1	16µM*	nt	>77
Cc1ccc2nc(NCc3ccccc3)[nH]c2c1	10µM*	i	nt
C[C@@](N)(/C=C\c1ccccc1)C(=O)O	1%[11.4 µM]	nt	nt
SMILES	FLuc inh	PK Bst	GBA activity
O=C(c1cccc(F)c1)N1CCC2(CC1)CN(c1cccc(-c3ccccc3)c1)C2	-5%[11.4 µM]	nt	nt
CC[C@@H]1[C@H]2CCCCN3[C@@H]2[C@@H](C[C@H]3[C@@H]2C[C@H](C)C(=O)O2)[C@@H]2[C@H]1OC(=O)[C@H]2C	0%[11.4 µM]	nt	nt
O=C(Nc1ccc(-c2noc(CCc3ccccc3)n2)cc1)c1cccnc1	-10%	>57	14*
Cc1cc(C)nc(NCCCc2ccccc2)n1	2%	>57	nt
COc1ccccc1OCc1nc(C#N)c(N2CCC(C(N)=O)CC2)o1	1%	>57	>77
CC(=O)Nc1ccc(-c2cc3ccccc3o2)cc1	4µM*	?	nt
CCCC(C(=O)NCc1ccco1)N(C(=O)CNS(=O)(=O)c1ccccc1)c1ccccc1OC (configuration not stated)	2%	>57	15*
O=C(Oc1cccc2cccnc12)c1cccs1	-5%	i	>77
Oc1ccc(Nc2nc(-c3ccc(O)cc3)cs2)cc1	16µM*	8*	i
COc1cc(NC(=O)c2cc3ccccc3o2)c(OC)cc1Cl	0%	nt	nt
CN1CCN(c2ncc3nc(-c4cccc(C#N)c4)c(=O)n(C)c3n2)CC1	1%[11.4 µM]	nt	nt
Cc1ccc(S(=O)(=O)CCC(=O)OCC(=O)N2CC(=O)Nc3ccccc32)cc1	-2%	nt	>77
O=C(O)C1CCCCC1C(=O)Nc1ccccn1 (configuration not stated)	1%	>57	>77
CN1CCN(c2ncnc3ccc(-c4cccc(NS(C)(=O)=O)c4)cc23)CC1	-2%[2.29 µM]	nt	nt
COc1cccc(Nc2ncc3nc(C)c(=O)n(C4CC4)c3n2)c1	-3%[11.4 µM]	nt	nt
Nc1c(-c2ccc(Cl)cc2)nnn1-c1ccccc1	10µM*	nt	>77
Cc1cc(C)nc(Nc2nc3ccccc3[nH]2)n1	-3%	>57	>77
Cc1ccc(N=Cc2nc(-c3ccco3)oc2O)cc1	16µM*	?	>77
CNc1ncnc2ccc(-c3ccccc3C)cc12	2%[2.29 µM]	nt	nt
CCN(CC)c1ccc(NC(=O)c2cncc(Br)c2)cc1	-25%	>57	?
